Laboratory results: PubChem BioAssay (Tox21)
Inconclusive results are not listed. Entries that show only a call come without a potency. Unmarked numbers belong to inactive results. Calls of active or inactive are those of the source. The call rests on the fitted dose curve.
Potency means the concentration at half of the fitted maximal effect.

Experiment: qHTS assay to identify small molecule agonists of the AP-1 signaling pathway - cell viability counter screen (AID 1159525); further: nearly all actives have a fitted effect of over 55% in size
Settings: ME-180 (cervical carcinoma) AP-1-bla cells viability, ATP luminescence, 5 h; series mostly up to 76.8 µM
Text: National Center for Advancing Translational Sciences [NCATS]
NIH Chemical Genomics Center [NCGC]
U.S. Environmental Protection Agency [EPA]
National Institutes of Environmental Health Sciences [NIEHS]
National Toxicology Program [NTP]
U.S. Food and Drug Administration [FDA]
Activator protein-1 (AP-1), a transcription factor, plays an important role in tumor genesis by regulating genes involved in cell proliferation, differentiation, apoptosis, and angiogenesis. AP-1 activity is induced by a complex network of signaling pathways that involves extracellular signals, such as growth factors. The AP-1 protein complex formed from c-Fos and c-Jun binding to the AP-1 response element results in transcriptional activation of genes containing such elements within their promoter.
Low molecular weight molecules have been discovered and developed to modulate various components of these signaling pathways, for example, MAP kinase inhibitors. However, many points of pathway modulation remain untested due to the lack of chemical probes making this signaling locus of general interest.
Using a beta-lactamase reporter-gene under control of the AP-1 response element, a cell-based assay [CellSensor(TM) AP-1-bla ME-180 developed by Invitrogen Corp.] was used to measure EGF-induced signaling. The Tox21 10K library compounds were measured for their ability to positively modulate the action of EC50 EGF on reporter gene activity. Compounds were screened in a 15-pt titration series in 1536-well format. The cytotoxicity of the Tox21 compound library against this cell line was tested in parallel by measuring the intra cellular ATP content in the same wells.
Tox21 Assay Protocol Summary:
2500 cells/5uL in Opti-MEM medium containing 0.5% dialyzed FBS, 0.1 mM NEAA, 1 mM sodium pyruvate and 10 mM HEPES was dispensed into 1536-well black wall/clear bottom plates using a Multidrop dispenser and cells were cultured at 37 degrees Celsius overnight. Next day 23 nL of compounds dissolved in DMSO, positive controls or DMSO were delivered to each well using a pin tool. The plates were incubated at 37 degrees Celsius for 5 hours. 1 uL of LiveBLAzerTM B/G FRET substrate (Solution A+B+C+D) was added to each well using a Flying Reagent Dispenser. After incubated at room temperature for 2.5 hours the plates were measured on an EnVision plate reader at Excitation 405nm, Emission1=460nm and Emission 2=530nm. The %Activity was determined from the ratio of 460nm/530nm.
After the plates were read for Beta-Lactamase assay on Envision; 3 ul Cell Titer Glo (Promega) was added to measure the cytotoxicity and the plates were then incubated at RT in dark for 30 min. The luminescence was read on ViewLux (Perkin Elmer, Shelton, CT) using 6 sec exposure. ViewLux data was expressed as relative luminescence units.
For primary data analysis, raw plate reads for each titration point were first normalized relative to […] EGF control (100%) and DMSO only wells (basal, 0%).
For primary data analysis for viability assay, raw plate reads for each titration point were first normalized Tetra n-octyl ammonium bromide control (-100%) and DMSO (control, 100%).
With `C[C@H]1NCc2cc(-c3ccc4c(=O)c(C(=O)O)cn(C5CC5)c4c3OC(F)F)ccc21` the viability change, negative = cytotoxic was 1.98% [at 15.8 µM]. For `CC1=CCC(=C(C)C)CC1`, the Potency was “inactive”. For `O=c1oc2cc(O)ccc2c2oc3cc(O)ccc3c12`, the Potency was “inactive”. Work on `O=C(O)O` yielded a viability change, negative = cytotoxic of -29.9% [at 6.97 µM]. With `CCN(CC)C(=O)c1cc(S(=O)(=O)Cc2ccccc2)c(N2CCC(c3ccccc3)CC2)cc1N(CC)CCN(C)C` the Potency was 17.2 µM (active). For `Cc1ccc(-c2ccccc2)cc1`, the Potency was “inactive”. With `Cc1ccc(C(C)C)cc2c(C)ccc1-2` the Potency was “inactive”. With `COc1cc(C)ccc1O` the Potency was “inactive”. For `CCCCCCCC`, the Potency was “inactive”. For `COC(C)=O`, the Potency was “inactive”. In the case of `CC1=Nc2ccccc2C1(C)C`, the Potency is reported as “inactive”. With `C[C@@H](O)[C@H](N)C(=O)O` the viability change, negative = cytotoxic was 3.86% [at 15.8 µM]. With `CCCCNS(=O)(=O)c1ccc(C)cc1` the Potency was “inactive”. With `CC1(C)CC(O)CC(C)(C)N1` the Potency was “inactive”. For `OC/C=C/CO`, the Potency was “inactive”. In the case of `Nc1ccc(Oc2ccc(Cl)cc2)cc1`, the Potency is reported as “inactive”. In the case of `CCCCN(CCCC)CC(O)c1cc(Cl)cc2c1-c1ccc(Cl)cc1/C2=C/c1ccc(Cl)cc1` (stereo not given), the Potency is reported as “inactive”. In the case of `CN1CCCCC1CCN1c2ccccc2Sc2ccc(S(C)=O)cc21` (stereo not given), the Potency is reported as “inactive”. With `O=C(O)Cc1ccccc1Nc1c(Cl)cccc1Cl` the Potency was “inactive”. For `CCn1c2ccccc2c2cc([N+](=O)[O-])ccc21`, the Potency was “inactive”. For `Cc1cccc(C(=O)O)c1O`, the Potency was “inactive”. For `C=CC(C)(CCC=C(C)C)OC=O` (stereo not given), the Potency was “inactive”. With `C=C(CC)C(=O)c1ccc(OCC(=O)O)c(Cl)c1Cl` the Potency was “inactive”. For `CC1(C)CCC[C@]2(C)[C@H]3CCO[C@]3(C)CC[C@@H]12`, the Potency was “inactive”. With `C=CC(=O)OCCOC(=O)C=C` the Potency was “inactive”. In the case of `CCCC(=O)OCOC(=O)C1=C(C)NC(C)=C(C(=O)OC)C1c1cccc(Cl)c1Cl` (stereo not given), the Potency is reported as “inactive”. With `S=c1nccc[nH]1` the Potency was “inactive”. In the case of `CCC(C)(CCC(C)C)C(=O)[O][Sn]([CH3])([CH3])[O]C(=O)C(C)(CC)CCC(C)C` (stereo not given), the Potency is reported as “inactive”. With `COc1ccc(NC(=O)CC(C)=O)cc1` the Potency was “inactive”. For `CCCCCC(C)OC(=O)COc1ccc(Cl)c2cccnc12` (stereo not given), the Potency was 34.7 µM (active). For `COC(=O)c1ccccc1OC`, the Potency was “inactive”. In the case of `S=C([S-])NCCNC(=S)[S-].S=C([S-])NCCNC(=S)[S-].[Mn+2].[Zn+2]`, the Potency is reported as “inactive”. With `COc1ccc2cc1Oc1ccc(cc1)C[C@H]1c3c(cc4c(c3Oc3cc5c(cc3OC)CCN(C)[C@@H]5C2)OCO4)CCN1C` the Potency was “inactive”. With `CC(=O)CC(=O)Nc1ccc(S(=O)(=O)O)cc1` the Potency was “inactive”. In the case of `Nc1ccc(NCCO)c([N+](=O)[O-])c1`, the Potency is reported as “inactive”. With `O=S(=O)(O)c1ccccc1/C=C/c1ccc(-c2ccc(/C=C/c3ccccc3S(=O)(=O)O)cc2)cc1` the Potency was “inactive”. For `CCC(COC(=O)CCS)(COC(=O)CCS)COC(=O)CCS`, the Potency was “inactive”. In the case of `CCN1C(=O)c2ccccc2C1Nc1ccc(OCCN2CCCCC2)cc1` (stereo not given), the Potency is reported as “inactive”. In the case of `O=C(O)c1cc(-c2ccc(F)cc2F)ccc1O`, the Potency is reported as “inactive”. With `[Cu+]` the Potency was “inactive”.
